The list is not random: actives were taken first. Their share in the collection is about 4.5%.
CSC inhib = cancer stem cell viability inhibitors, primary screen, luminescence; cancer stem cell-like cells viability; inhibition, % at 7.5 µM; 1.1% of 300,000 active; in the data active = inhibition above about 75%; inconclusive = no clear call, values can overlap the other calls; tested in HMLE shEcad cells
697 NFkB inh = inhibitors of PMA/ionomycin-induced NF-kB reporter, 697 cells, primary screen, B-cell NF-kB inhibitor project, cell-based, luminescence, uHTS | 0.33% of 330,000 active | 697 B-cell NF-kB luciferase reporter, 16 h | inhibition, % at 4 µM | AID 435022, 2010; in the data active = inhibition above about 35%
Gli-Sufu antag = Gli-Sufu pathway antagonists, primary screen, luciferase luminescence, Sufu-KO-LIGHT cells, uHTS. 0.74% of 340,000 active. inhibition, % at 5 µM. AID 588413, 2011. Sufu-KO-LIGHT fibroblasts, Gli luciferase reporter luminescence;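 active = inhibition above about 55%, limit read from the data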
Jurkat NFkB inh = inhibitors of induced NF-kB luciferase reporter, primary screen, TCR NF-kB activation inhibitor project, cell-based, luminescence, uHTS; Jurkat, PMA/ionomycin-induced NF-kB luciferase reporter; inhibition, % at 4 µM; 0.53% of 330,000 active; in the data active = inhibition above about 50%
Mdm2-MdmX inh = inhibitors of human Mdm2-MdmX association, primary screen, cell-based, luminescence, split luciferase, SaOS-2, uHTS; Protein Mdm4 (Homo sapiens) + E3 ubiquitin-protein ligase Mdm2 (Homo sapiens), …; inhibition, % at 8 µM; 3% of 330,000 active; SaOS-2 split-luciferase Mdm2/MdmX complementation;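 active = inhibition of at least 50% at 8 µM in the primary screen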
aSyn UTR inh = MLPCN primary screen, SNCA 5' untranslated region. alpha-synuclein 5'UTR reporter, inhibitor activity. 0.82% of 300,000 active. inhibition, % (tested at 7.5 µM); in the data active = inhibition above about 60%; inconclusive = no clear call, values can overlap the other calls;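 also: H4 neuroglioblastoma cells stably carrying SNCA 5'UTR luciferase fusion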
697 NFkB conf = PMA/ionomycin-induced NF-kB reporter inhibitors, 697 retest, confirmation, B-cell NF-kB inhibitor project, cell-based, luminescence, single concentration; shares compounds with 697 NFkB inh; 697 B-cell NF-kB luciferase, 16 h; inhibition, % at 4 µM; 35% of 2,000 active; AID 449746, 2010; in the data active = inhibition mostly above about 28%, no sharp cut-off; inactive = mostly below about 22%
Of the large screens only hits and unclear results are named; the others gave an inactive call (follow-up assays come after a bar, where shown).

O=C(C[C@@H]1C/C=C\C[C@H](NC(=O)OCC2c3ccccc3-c3ccccc32)C(=O)OC[C@@H]2CCCN2C1=O)N[C@@H](CO)Cc1ccccc1	none (no result: aSyn UTR inh)
CCN(CC)C(=O)c1ccc(S(=O)(=O)Cc2ccc(C)cc2)c([N+](=O)[O-])c1	697 NFkB inh 40.0 | 697 NFkB conf 39.1
CCSCCOC(=O)C1=C(C)NC2=C(C(=O)CCC2)C1c1coc2ccccc2c1=O (stereo not drawn)	697 NFkB inh 35.9 | 697 NFkB conf inactive
Cc1ccc(C)c(S(=O)(=O)N2CCCCC2CCNC(=O)C(=O)NCc2cccnc2)c1 (stereo not drawn)	none
CCn1c(=O)cc(OCC(=O)NCc2ccc(C)o2)c2ccccc21	697 NFkB inh 36.1 (no result: CSC inhib) | 697 NFkB conf 41.8
COc1ccccc1-c1cnn2c(NCCc3ccccc3)cc(C)nc12	none
CCCCC(=O)Nc1nc2c(OC)ccc(OC)c2s1	697 NFkB inh 36 | 697 NFkB conf inactive
CC1(C)Cc2c(c(N3CCOCC3)nc3sc4c(NCCN5CCOCC5)nnnc4c23)CS1	none
CCC(C)[C@H](N)c1nnc(SCC(=O)c2ccc(Cl)cc2)o1 (stereo partly drawn)	697 NFkB inh 44 | 697 NFkB conf 32
Cc1ccc(NC(=O)CN(c2cc(C)cc(C)c2)S(=O)(=O)c2c(C)noc2C)nc1	none
CCN(CC)S(=O)(=O)c1ccc(N2CCOCC2)c(NC(=O)c2ccc(=O)[nH]c2)c1	none (no result: aSyn UTR inh)
Cc1ccc(C)c(NC(=O)CN(C)C(=O)/C=C/c2ccco2)c1	none
CC1(C2CC2)NC(=O)N(CC(=O)Nc2ccccc2F)C1=O (stereo not drawn)	none (no result: CSC inhib, aSyn UTR inh)
CC(C)C[C@H](NC(=O)C1CC(=O)N(c2ccc3c(c2)OCCO3)C1)C(=O)N1CCCCC1 (stereo partly drawn)	none
COc1ccc(-c2cc3cc4c(cc3cn2)OCO4)cc1	none (no result: aSyn UTR inh) | 697 NFkB conf inactive
Cc1cc(C)cc(N(CCC#N)C(=O)COC(=O)C2CCN(c3ccc(C(F)(F)F)cn3)CC2)c1	none
O=C(Cn1ccc([N+](=O)[O-])n1)NCc1ccccc1	none
Cc1c(CCO)c(=O)oc2n[nH]c(-c3ccccc3)c12	697 NFkB inh 35 | 697 NFkB conf 24
COc1cc2oc3ccccc3c(=O)c2cc1OC	none
Cc1sc2ncnc(N3CCC(C(=O)Nc4ccc(C#N)cc4)CC3)c2c1C	none
COc1ccc(Cl)cc1C(=O)Nc1nc2ccccc2[nH]1	aSyn UTR inh 89.1 | 697 NFkB conf inactive
Cc1cc(NC(=O)c2ccccc2)nc2c1c(=O)oc1ccccc12	697 NFkB inh 35.0 | 697 NFkB conf inactive
COc1cc(/C=N/NC(=O)c2ccc(-n3cccc3)cc2)ccc1O	697 NFkB inh 43 | 697 NFkB conf inactive
CCCN1CCN(CCCNC(=O)Cn2nc(-c3ccccc3)ccc2=O)CC1	none
CCC(c1nnc(SCC(=O)NC2CCCCC2)n1Cc1ccccc1)N(C)C (stereo not drawn)	697 NFkB inh 39.0 | 697 NFkB conf inactive
O=c1nc2n(c3ccc(Br)cc13)CCS2	none
Cc1cc(=O)n(-c2ccccc2)n1C	none (no result: CSC inhib, aSyn UTR inh)
c1ccc(-c2noc(-c3ccc4ccccc4c3)n2)cc1	aSyn UTR inh 76.6 | 697 NFkB conf inactive
N/C(=N\OC(=O)c1ccc2ccccc2c1)c1ccncc1	none
COC(=O)c1sccc1NC(=O)c1cccc(F)c1	none (no result: CSC inhib)
Cc1ccc(/C=N/Nc2ccc(Cl)c(C(=O)O)c2)s1	none | 697 NFkB conf inactive
N#CC1=C2Sc3ccccc3N2CCCC1=O	none
CC(C)NC(=O)c1ccc2c(=O)n(CC3CCCO3)c(=S)[nH]c2c1 (stereo not drawn)	697 NFkB inh 36 | 697 NFkB conf inactive
O=[N+]([O-])c1ccccc1NC(=S)N/N=C/c1ccc(O)c(O)c1	none | 697 NFkB conf inactive
CC(=O)OCC1=C(C(=O)O)N2C(=O)C(NC(=O)c3ccc(COc4c(C)cccc4Cl)o3)C2SC1 (stereo not drawn)	none
O=C(CSCCO)Nc1ccc(C23CC4CC(CC(C4)C2)C3)cc1	697 NFkB inh 57 | 697 NFkB conf 66
Cn1c(N=Nc2ccccc2)nc2ccccc21	none | 697 NFkB conf inactive
Cc1cc(-c2ccc(C)c(S(=O)(=O)Nc3cc(C)on3)c2)on1	none
COc1cc(-c2cc(C(=O)Nc3ccc(O)cc3)c3ccccc3n2)cc(OC)c1OC	none
Cc1cc(C)n2nc(SCC(=O)c3ccccc3)nc2n1	none
O=[N+]([O-])c1ccccc1COc1ccc(Cl)c2cccnc12	none | 697 NFkB conf inactive
Cc1cnc(NC(=O)c2cc3c(s2)CCCC3)s1	aSyn UTR inh 65 | 697 NFkB conf inactive
COc1ccc(C/C(N)=N/n2cnnc2)cc1Cl	none
CCOCCCNc1nc2c(C)cccn2c(=O)c1/C=C1\SC(=S)N(C(C)CC)C1=O (stereo not drawn)	697 NFkB inh 37 | 697 NFkB conf 32
O=C(CCN1C(=O)/C(=C/c2ccc(Cl)cc2)SC1=S)Nc1cccnc1	none
O=C(COC(=O)c1ccccc1OC(F)F)Nc1ccc2[nH]c(=O)[nH]c2c1	none
COc1cc(CC(=O)OCn2nnc3ccccc3c2=O)cc(OC)c1OC	none
O=C(CN1C(=O)S/C(=C\C=C\c2ccccc2)C1=O)Nc1ccccc1C(=O)O	none
CC1=NNC(=O)/C1=C\c1cn(-c2ccccc2)nc1-c1ccc(F)cc1	none (no result: CSC inhib, 697 NFkB inh, Jurkat NFkB inh, Mdm2-MdmX inh)
COc1ccccc1/C=C1\SC(=S)N(CCC(=O)NC2=NCCS2)C1=O	697 NFkB inh 35.4 | 697 NFkB conf 48.0
CCOC(=O)c1c(-c2ccccc2)oc2ccc(OCC)cc12	none
O=c1c(C=NCCCO)c(-c2ccccc2)[nH]n1-c1nc2ccccc2s1	697 NFkB inh 37.0, aSyn UTR inh inconclusive | 697 NFkB conf 41.4
NC(=O)c1cc([N+](=O)[O-])ccc1NCc1ccc(O)cc1	CSC inhib inconclusive, 697 NFkB inh 37 (no result: aSyn UTR inh) | 697 NFkB conf inactive
Cc1c(Cc2ccccc2)c(=O)oc2c(C)c(OCC(=O)NCC3CCC(C(=O)O)CC3)ccc12 (stereo not drawn)	697 NFkB inh 39 | 697 NFkB conf inactive
Cc1ccc(/C=N/N2CCN(c3ccccn3)CC2)o1	none
CC(C)COc1ccc(-c2nnc(-c3ccco3)o2)cc1	aSyn UTR inh 86.1 | 697 NFkB conf inactive
CC(=O)Nc1ccc2[nH]c(C)c(CC=C(Cl)Cl)c(=O)c2c1	697 NFkB inh 42.1 | 697 NFkB conf inactive
O=C1N/C(=C\c2ccc(O)cc2)C(=O)c2ccccc21	697 NFkB inh 45 | 697 NFkB conf inactive
CCN(CC)CCNC(=O)C(=O)NCC1OCCN1S(=O)(=O)c1cccs1 (stereo not drawn)	none
Cc1ccc(Cc2cnc(NC(=O)c3cccs3)s2)cc1	none | 697 NFkB conf inactive
